This is one part of a sample in which hits are shown more often than they occur. The hit rate among all sequences tested is not known here. Values without a mark were called inactive.
What follows are sequences tested on T1, Caupolican (Caup) homeodomain DNA-binding domain (assay: PBM E-score (8-mer, recovered from the published 9-mer minima) (E-score (dimensionless, -0.5 to 0.5)); Drosophila protein; higher = stronger relative binding preference, active = 0.31 or more).
T1 sequence: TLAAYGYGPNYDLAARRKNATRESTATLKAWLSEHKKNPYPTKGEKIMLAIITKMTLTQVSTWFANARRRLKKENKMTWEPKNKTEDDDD
How it was run: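 An enrichment score, with higher meaning stronger, expresses relative binding preference for each short DNA word. The protein used was Caup's homeodomain DNA-binding domain (residues 214-303), produced by in vitro transcription and translation and tested at 100 nM on custom-designed protein binding microarrays. The 8-mer values were recovered from published 9-mer scores, each equal to the lower of its two constituent 8-mer scores.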

Row | Sequence | PBM E-score
1 | AAACACGC | 0.248
2 | CATGGCCC | -0.169
3 | ATTTGGAC | 0.134
4 | ACATGACA | ≥ 0.43 (active)
5 | TGCATGAA | 0.126
6 | ACTATCGG | -0.056
7 | CGGGATCC | -0.132
8 | AAGGTTAG | -0.0357
9 | TAGCACAA | 0.0785
10 | CGTGTCAG | 0.276
11 | GACATAGA | 0.187
12 | CTGCTAGC | -0.102
13 | TATCGTAA | 0.114
14 | CGCAGGAC | -0.0855
15 | AACAACCA | ≥ 0.324 (active)
16 | CCTGTCTA | 0.0989
17 | ATAAACAT | 0.321 (active)
18 | ATTATCAG | 0.0887
19 | CAGGGGAC | -0.193
20 | CCGCATCC | -0.16
21 | ACAGGTAT | 0.203
22 | TACAGAGA | 0.12
23 | AAGACTAT | 0.0648
24 | CTGTTAAC | 0.117
25 | AGATTAGC | -0.0125

Row | Sequence | PBM E-score
26 | CGCAGGTA | -0.0146
27 | CGTCTTGA | -0.0138
28 | AGCCGTTC | -0.195
29 | ACATGTCC | 0.438 (active)
30 | GCATGCAC | 0.0682
31 | ATTGTCAA | 0.183
32 | AGTAAGAA | 0.06
33 | GATATTGA | 0.0675
34 | CATGTCCC | 0.33 (active)
35 | AACGTACA | ≥ 0.337 (active)
36 | CGTCTATC | 0.0194
37 | CGTACAGC | 0.00506
38 | CCCTTTCA | -0.126
39 | GATCGGCA | -0.0784
40 | GTATGAGA | 0.0966
41 | GCTCGTGA | -0.064
42 | GACATTTA | 0.177
43 | CGTACAAG | 0.37 (active)
44 | TCATACAA | 0.163
45 | AGTCCATG | 0.0703
46 | AATGTACA | 0.407 (active)
47 | AGTGCGGG | -0.187
48 | AACTAACA | ≥ 0.339 (active)
49 | CATTTCAA | 0.154
50 | TACACATA | 0.343 (active)

Row | Sequence | PBM E-score
51 | AAACACAA | 0.27
52 | ATGTTCGA | 0.34 (active)
53 | AAAGAAGC | -0.0635
54 | CCATGTGA | 0.0957
55 | ACTTTACC | 0.122
56 | AACACTAC | 0.222
57 | AACAAAAA | 0.141
58 | CGCATGAC | -0.0417
59 | GACATCAA | 0.296
60 | CCCTGTCG | -0.0227
61 | CCTACATC | 0.144
62 | CACTGCTA | 0.075
63 | AGACCCCT | -0.143
64 | CTTGTGCA | 0.18
65 | AACGACTG | 0.0234
66 | AGTTACAT | 0.319 (active)
67 | GTGAACAC | 0.256
68 | AATTGAGT | 0.131
69 | CAATTACA | 0.334 (active)
70 | ACCCGGGC | -0.196
71 | GTGTTCGA | 0.236
72 | CAATGTAC | 0.287
73 | ACCATGTG | 0.145
74 | AAGTAATT | 0.18
75 | CTAACGAG | 0.0026

Row | Sequence | PBM E-score
76 | CACTAATA | 0.118
77 | CTGTAAAA | 0.121
78 | AGCTATAG | -0.0145
79 | AACATGCT | 0.376 (active)
80 | CCATGTAG | 0.268
81 | ACGTTACG | 0.0614
82 | ACAAAAAC | 0.117
83 | CGTTTCCC | -0.165
84 | TTACTCAA | 0.0597
85 | ATGACAAA | 0.248
86 | ATAGTACC | 0.134
87 | CCACAGGA | -0.0146
88 | AATTACAC | 0.299
89 | TCATGGAA | 0.0375
90 | GAGTGTAA | 0.11
91 | ACTTGTAA | 0.403 (active)
92 | AGCATACA | 0.202
93 | CGGGCTTC | -0.289
94 | CATTGTAC | 0.323 (active)
95 | CGATCATC | 0.0443
96 | AATACATT | 0.225
97 | CCATGATC | 0.0355
98 | CTAATAAG | 0.0971
99 | CGGTCATA | -0.0654
100 | TACAAACA | ≥ 0.368 (active)

Row | Sequence | PBM E-score
101 | CGAACACA | 0.167
102 | GACATGCC | 0.35 (active)
103 | GAGAATCA | -0.0157
104 | TACATACA | 0.415 (active)
105 | AACACACA | ≥ 0.313 (active)
106 | ATGTAAAT | 0.352 (active)
107 | CAATAACA | 0.238
108 | GAATGTAC | 0.165
109 | AGTTTCAG | -0.0628
110 | ATTAGTGA | 0.107
111 | AACAAGCC | 0.176
112 | GAGTAATA | 0.167
113 | AAAGCCGA | -0.139
114 | GTAGTATA | 0.219
115 | CCTGTACA | 0.32 (active)
116 | ACATAACA | 0.332 (active)
117 | GCATGGAA | -0.00398
118 | ATCATGAA | 0.0136
119 | CGTGTAAC | 0.321 (active)
120 | CATGTGTC | 0.245
121 | CTCATGTA | 0.377 (active)
122 | CTAACAAC | 0.278
123 | GTCTTGCA | 0.0651
124 | AATTCGTC | 0.0479
125 | AATGTCTC | 0.112

Row | Sequence | PBM E-score
126 | TATATACA | 0.355 (active)
127 | ATACACCG | 0.184
128 | AGGTAATA | 0.0994
129 | ATAACAAT | 0.254
130 | ACAGTTTC | 0.0345
131 | ACTACACG | ≥ 0.357 (active)
132 | CGACAAGA | 0.317 (active)
133 | AAAGGCGT | -0.125
134 | CAACATAC | 0.302
135 | CTCTTTTC | -0.1
136 | TACATAAA | 0.329 (active)
137 | AGTGGGTC | -0.178
138 | CATTCCAC | -0.0122
139 | CCGTGTCA | 0.278
140 | AATTGCAT | 0.0474
141 | GTGTCGTA | 0.252
142 | ACTGACAG | 0.0804
143 | TATTGTAA | 0.275
144 | CCTACATA | 0.153
145 | GTCGCTTA | 0.0465
146 | GACCTACC | -0.0746
147 | GATGTTCA | 0.303
148 | AATATAGA | 0.138
